Peg3 prom inh – reduces Peg3 promoter-driven luciferase expression in HeLa; inhibition, % at 20 µM; AID 588405; HeLa PEG-Prom luciferase reporter, luminescence, overnight; hit rate 1.7% among 360,000;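 active = inhibition of at least 50% at 20 µM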
TRPM1 prom inh – MITF TRPM1 promoter inhibition in SK-MEL-5 cells | SK-MEL-5 TRPM1 promoter luciferase, 24 h | inhibition, % at 12.5 µM | hit rate 0.83% among 330,000 | AID 488899;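 active = mean inhibition across replicates of 60% or more, whatever share of single replicates reaches that level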
HIF-2a inh – blocks HIF-2a reporter activity; AID 624352; hit rate 0.72% among 360,000; inhibition, % at 18.8 µM; 786-0 RCC cells HIF-2a reporter, luciferase luminescence, overnight;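 active = inhibition of the luminescence signal of 40% or more relative to plate controls, in a single-dose primary screen at 18.75 µM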
KKLEB cytotox – counter-screen for CF NF-kB inhibitors: cytotoxicity; hit rate 0.36% among 360,000; activity change (cytotoxicity), % at 5 µM; AID 602141; KKLEB CF airway cells viability, ATPlite luminescence, overnight; hits give low values; cells stimulated with P. aeruginosa culture filtrate;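 active = corrected activity change at or below -50% at 5 µM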
CF NFkB block – inhibitors of cystic fibrosis induced NF-kB | inhibition, % at 5 µM | hit rate 0.86% among 360,000 | KKLEB NF-kB-GFP reporter, PAF-induced, GFP fluorescence overnight;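 active = at least 50% inhibition at 5 µM, scaled per plate between neutral and stimulator controls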;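 also: PAF is a Pseudomonas aeruginosa culture filtrate used as stimulus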
Shn3 inh set2 – reduces Shn3 3'UTR luciferase signal in osteoblasts. Clone20 osteoblast Shn3 3'UTR firefly luciferase, 24 h. inhibition, % at 12.5 µM. hit rate 0.52% among 360,000;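 active = mean inhibition of at least 75% with every replicate also reaching 75%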
Mdm2 MdmX conf – Mdm2/MdmX (human) interaction inhibition, confirmed; shares compounds with HIF-2a inh; SaOS-2 split-luciferase Mdm2/MdmX complementation, luminescence; inhibition, % at 8 µM; hit rate 99% among 740;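 active = mean inhibition of the luminescence signal across two replicates at or above 26 percent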
Target sequence (O15151 whole entry, looked up): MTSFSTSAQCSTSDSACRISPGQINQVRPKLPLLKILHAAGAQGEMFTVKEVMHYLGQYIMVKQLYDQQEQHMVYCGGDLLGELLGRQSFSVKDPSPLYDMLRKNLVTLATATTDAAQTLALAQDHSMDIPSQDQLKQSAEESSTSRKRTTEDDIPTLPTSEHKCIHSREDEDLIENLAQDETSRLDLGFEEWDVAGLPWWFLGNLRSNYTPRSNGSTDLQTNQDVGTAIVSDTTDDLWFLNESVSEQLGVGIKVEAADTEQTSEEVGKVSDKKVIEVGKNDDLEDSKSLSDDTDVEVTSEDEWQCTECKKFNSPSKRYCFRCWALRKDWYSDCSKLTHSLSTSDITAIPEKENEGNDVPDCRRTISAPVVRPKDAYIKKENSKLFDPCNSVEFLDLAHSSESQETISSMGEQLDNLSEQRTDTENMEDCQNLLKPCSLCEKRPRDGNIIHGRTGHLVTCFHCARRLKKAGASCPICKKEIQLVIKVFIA
Target sequence (Q00987 whole entry, looked up): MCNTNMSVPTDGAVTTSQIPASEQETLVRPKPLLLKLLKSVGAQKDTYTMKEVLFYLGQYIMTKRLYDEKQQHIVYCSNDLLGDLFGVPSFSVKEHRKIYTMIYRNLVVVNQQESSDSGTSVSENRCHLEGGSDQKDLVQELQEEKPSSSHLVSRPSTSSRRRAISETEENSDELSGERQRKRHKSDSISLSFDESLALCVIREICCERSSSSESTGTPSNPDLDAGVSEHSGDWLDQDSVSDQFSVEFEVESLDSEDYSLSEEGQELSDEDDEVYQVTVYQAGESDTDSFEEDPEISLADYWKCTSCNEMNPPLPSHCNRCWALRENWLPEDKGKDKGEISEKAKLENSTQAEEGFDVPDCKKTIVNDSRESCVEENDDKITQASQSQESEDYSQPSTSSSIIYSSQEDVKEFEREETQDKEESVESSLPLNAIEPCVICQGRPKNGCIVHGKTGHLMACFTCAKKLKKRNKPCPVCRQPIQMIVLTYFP
HIF-2a conf – HIF-2a inhibition, single concentration confirmation. shares compounds with HIF-2a inh. hit rate 56% among 1,800. 786-0 RCC cells, HIF-2a luciferase reporter luminescence, overnight. AID 651580. inhibition, % at 18.8 µM;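 active = mean inhibition across four replicates of at least 40 percent at the single tested concentration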
HIF-1a cs – inhibits HIF-1a reporter, a counter-screen for HIF-2a inhibitors; shares compounds with HIF-2a inh; MiaPaCa-2 HIF-1a luciferase reporter, desferoxamine, overnight; inhibition, % at 18.8 µM; hit rate 72% among 1,800;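 active = mean inhibition of the reporter signal across four replicates at the single tested dose of 50% or more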
Hits are given with their value. Rows were chosen to be rich in hits. Some 2.7% of all compounds tested hit in one or more screens of this group.

`COc1cccc2c1C(CO)N1C(C#N)C3CC(C(=O)O)C(C1C2)N3C` (centres undefined) gave Peg3 prom inh 108, TRPM1 prom inh 67, HIF-2a inh 42, KKLEB cytotox -52, CF NFkB block 96, Shn3 inh set2 inactive, Mdm2 MdmX conf 103, HIF-2a conf inactive and HIF-1a cs 106.
For Cc1ccc(C2CC(c3cccs3)=NN2C(=O)CCl)cc1 (centres undefined) the results were Peg3 prom inh inactive, TRPM1 prom inh inactive, HIF-2a inh inactive, KKLEB cytotox -60.6, CF NFkB block 77.0, Shn3 inh set2 inactive and Mdm2 MdmX conf 102.5.
Screening COc1ccc(C(=O)O/N=C(\N)Cc2ccc(Cl)cc2)cc1OC returned Peg3 prom inh 113.2, TRPM1 prom inh inactive, HIF-2a inh 61.9, KKLEB cytotox inactive, CF NFkB block inactive, Shn3 inh set2 inactive, HIF-2a conf inactive and HIF-1a cs inactive.
CCc1ccc(/C=C/C(=O)c2c(C)cc(C)[nH]c2=O)cc1 was read as Peg3 prom inh 63.7, TRPM1 prom inh inactive, HIF-2a inh 51.9, KKLEB cytotox inactive, CF NFkB block inactive, Shn3 inh set2 inactive, HIF-2a conf inactive and HIF-1a cs 53.5.
Cc1ccc(-c2nc3ncccc3o2)cc1NC(=O)COc1ccccc1 was read as Peg3 prom inh inactive, TRPM1 prom inh inactive, HIF-2a inh inactive, KKLEB cytotox inactive, CF NFkB block inactive and Shn3 inh set2 inactive.
`Cc1cc(C)c(CN2CCN(C(=O)Cn3ccc(N)nc3=O)CC2)c(C)c1` gave Peg3 prom inh inactive, TRPM1 prom inh inactive, HIF-2a inh inactive, KKLEB cytotox inactive, CF NFkB block inactive and Shn3 inh set2 inactive.
For COc1ccc(-n2ncc3c(N4CCN(c5cc(C)ccc5C)CC4)ncnc32)cc1 the results were Peg3 prom inh inactive, TRPM1 prom inh inactive, HIF-2a inh inactive, KKLEB cytotox inactive, CF NFkB block inactive and Shn3 inh set2 inactive.
For CC1(C)Cc2c(sc(NC(=O)COc3cccc4ccccc34)c2C#N)C(C)(C)N1 the results were Peg3 prom inh 90, TRPM1 prom inh inactive, HIF-2a inh 49, KKLEB cytotox inactive, CF NFkB block inactive, Shn3 inh set2 inactive, Mdm2 MdmX conf 103, HIF-2a conf inactive and HIF-1a cs 53.
CSC1=NC=C(C#N)C2=NC(c3c(Cl)cccc3Cl)NN12 (centres undefined) was read as Peg3 prom inh inactive, HIF-2a inh 65, KKLEB cytotox inactive, CF NFkB block inactive, Shn3 inh set2 inactive, HIF-2a conf inactive and HIF-1a cs inactive.
`CCN1CCN(c2nc(Nc3ccc(NC(C)=O)cc3)nc(Nc3ccc(NC(C)=O)cc3)n2)CC1` gave Peg3 prom inh inactive, TRPM1 prom inh inactive, HIF-2a inh 67.7, KKLEB cytotox inactive, CF NFkB block inactive, Shn3 inh set2 inactive, HIF-2a conf inactive and HIF-1a cs inactive.
For CCN(CC)CCNC(=O)c1cc(-c2cccnc2)nc2ccc(S(=O)(=O)N3CCC(C)CC3)cc12 the results were Peg3 prom inh 72, TRPM1 prom inh 88, HIF-2a inh 64, KKLEB cytotox inactive, CF NFkB block inactive, Shn3 inh set2 inactive, Mdm2 MdmX conf 102, HIF-2a conf inactive and HIF-1a cs 100.
`CC(C)C[C@@H]1COc2cccc(N(C)CCO)c2S(=O)(=O)N1` gave HIF-2a inh inactive.
COc1ccc(N2CCN(c3ncnc4c3[nH]c3ccccc34)CC2)cc1 was read as Peg3 prom inh inactive, TRPM1 prom inh inactive, HIF-2a inh inactive, KKLEB cytotox inactive, CF NFkB block inactive and Shn3 inh set2 inactive.
Screening O=[N+]([O-])c1c(NCCCO)cc(SCc2ccco2)c2nonc12 returned Peg3 prom inh inactive, TRPM1 prom inh inactive, HIF-2a inh inactive, KKLEB cytotox inactive, CF NFkB block inactive and Shn3 inh set2 inactive.
`O=C(COc1ncnc2sccc12)Nc1cccc(S(=O)(=O)N2CCOCC2)c1` gave Peg3 prom inh inactive, HIF-2a inh inactive, KKLEB cytotox inactive, CF NFkB block inactive and Shn3 inh set2 inactive.
`Cc1ccc(S(=O)(=O)N2CCN(C(=O)N3CCCCC3)CC2)c(C)c1` gave Peg3 prom inh inactive, HIF-2a inh inactive, KKLEB cytotox inactive, CF NFkB block inactive and Shn3 inh set2 inactive.
CCN(CC)Cc1c(O)ccc2c1O/C(=C\C=C\c1ccccc1)C2=O was read as Peg3 prom inh 82, TRPM1 prom inh 81, HIF-2a inh 66, KKLEB cytotox inactive, CF NFkB block inactive, Shn3 inh set2 95 and Mdm2 MdmX conf inactive.
`COc1cc(OCc2ccccc2)c(C(=O)/C=C/c2ccc3c(c2)OCO3)c(OC)c1OC` gave Peg3 prom inh inactive, TRPM1 prom inh inactive, HIF-2a inh 51.5, KKLEB cytotox inactive, CF NFkB block inactive, Shn3 inh set2 inactive, HIF-2a conf 40.1 and HIF-1a cs 53.2.
Screening COc1ccc(/C=N/NC(=O)c2cccc([N+](=O)[O-])c2)c2ccccc12 returned Peg3 prom inh inactive, TRPM1 prom inh inactive, HIF-2a inh 57, KKLEB cytotox inactive, CF NFkB block inactive, Shn3 inh set2 inactive, HIF-2a conf inactive and HIF-1a cs inactive.
O=C(Cc1cccs1)N1CCN(S(=O)(=O)c2cc(Cl)ccc2Cl)CC1 was read as Peg3 prom inh inactive, TRPM1 prom inh inactive, HIF-2a inh inactive, KKLEB cytotox inactive, CF NFkB block inactive and Shn3 inh set2 inactive.
`Cc1ccc(-c2nc3ccccc3[nH]2)cc1NC(=O)c1ccc2c(c1)OCO2` gave Peg3 prom inh inactive, TRPM1 prom inh inactive, HIF-2a inh inactive, KKLEB cytotox inactive, CF NFkB block inactive and Shn3 inh set2 inactive.
N#Cc1ccc(CSc2nnc(-c3c[nH]c4ccccc34)n2-c2ccccc2)cc1 was read as Peg3 prom inh inactive, TRPM1 prom inh inactive, HIF-2a inh 47, KKLEB cytotox inactive, CF NFkB block inactive, Shn3 inh set2 inactive, HIF-2a conf inactive and HIF-1a cs 71.
Screening OC(c1ccc(Cl)cc1)c1ncc(-c2cccc(F)c2)[nH]1 (centres undefined) returned Peg3 prom inh inactive, HIF-2a inh inactive, KKLEB cytotox inactive, CF NFkB block inactive and Shn3 inh set2 inactive.
`CCCCCCCCCCCCCCCC[N+](C)(C)CC` gave Peg3 prom inh 102, TRPM1 prom inh inactive, HIF-2a inh 59, KKLEB cytotox inactive, CF NFkB block 83, Shn3 inh set2 93, HIF-2a conf 46 and HIF-1a cs 98.
